A selection: hits, their analogues and other compounds. The true share with any hit is near 2.5%.
L3MBTL1 block: L3MBTL1 (human) inhibition; Q9Y468; AlphaScreen L3MBTL1–H3K9me1 peptide binding; Potency, µM (highest dose often 57.1 µM), inactives show at the top dose activity, negative = inhibition, actives largely listed as inhibitors; 0.66% of 230,000 active; AID 485360; also: % is scaled to controls: 0 for no effect and ±100 for the full control effect; nearly all actives have a fitted effect of over 60% in size
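L3MBTL1 (50 nM) pre-complexed 30 min with biotinylated H3(1-15)K9me1 peptide (75 nM), then compounds added for 30 min at room temperature; AlphaScreen streptavidin donor/nickel chelate acceptor beads (10 ug/mL final) read after 30 min dark incubation.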
WRN helicase inh: WRN helicase (human) inhibition | WRN helicase unwinding, fluorescent forked duplex, kinetic | Potency, µM (titrated, usually from 114 µM), for the others: at the top dose activity change, negative = inhibition, actives largely listed as inhibitors | 0.46% of 360,000 active | AID 651768; also: % is scaled to controls: 0 for no effect and ±100 for the full control effect; nearly all actives have a fitted effect of over 55% in size
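Enzyme (20 nM final) and test compound sit together 15 min at room temperature before substrate addition. Substrate is a single-forked duplex oligonucleotide (100 nM) labelled with fluorophore and quencher, with 2 mM ATP; helicase unwinding raises red fluorescence, read kinetically.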
POLK inh: inhibitors of human DNA polymerase kappa; Q9UBT6; purified Pol kappa, fluorescent DNA synthesis assay, 10 min; Potency, µM (doses to about 107 µM), for the others: at the top dose activity, negative = inhibition, most hits filed as inhibitors; 0.53% of 400,000 active; also: % is scaled to controls: 0 for no effect and ±100 for the full control effect
Target sequence (Q9UBT6 whole entry, looked up): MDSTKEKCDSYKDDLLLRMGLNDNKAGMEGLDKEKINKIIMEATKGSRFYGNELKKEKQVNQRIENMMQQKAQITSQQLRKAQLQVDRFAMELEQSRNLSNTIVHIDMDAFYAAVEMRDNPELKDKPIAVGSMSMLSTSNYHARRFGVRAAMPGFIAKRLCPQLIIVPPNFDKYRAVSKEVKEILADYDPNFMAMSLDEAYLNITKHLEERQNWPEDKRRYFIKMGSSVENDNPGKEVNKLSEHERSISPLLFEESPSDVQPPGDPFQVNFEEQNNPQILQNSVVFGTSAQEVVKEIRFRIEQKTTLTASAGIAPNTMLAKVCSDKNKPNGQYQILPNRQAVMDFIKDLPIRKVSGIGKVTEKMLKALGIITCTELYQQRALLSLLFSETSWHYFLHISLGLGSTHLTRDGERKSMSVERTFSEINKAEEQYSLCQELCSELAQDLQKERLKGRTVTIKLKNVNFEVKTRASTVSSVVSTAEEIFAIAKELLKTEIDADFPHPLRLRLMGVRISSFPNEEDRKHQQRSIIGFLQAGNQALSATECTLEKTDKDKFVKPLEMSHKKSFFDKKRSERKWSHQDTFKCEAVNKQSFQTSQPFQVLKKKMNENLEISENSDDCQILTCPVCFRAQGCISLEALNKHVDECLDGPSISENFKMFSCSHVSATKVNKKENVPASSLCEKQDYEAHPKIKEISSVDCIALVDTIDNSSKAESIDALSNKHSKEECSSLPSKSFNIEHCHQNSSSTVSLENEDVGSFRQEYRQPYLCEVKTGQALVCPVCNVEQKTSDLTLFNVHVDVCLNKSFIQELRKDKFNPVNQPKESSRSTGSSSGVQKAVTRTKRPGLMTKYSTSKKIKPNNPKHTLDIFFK
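Enzyme at 10 nM met test compounds for 15 min at room temperature. Substrate addition (50 nM final) began the reaction, which was monitored by fluorescence at 0 and 10 min.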
POLB inh: blocks human DNA polymerase beta activity | P06746 | Pol beta primer extension/strand displacement, fluorescence kinetic | AID 485314 | Potency, µM (doses to about 114 µM), for the others: top-dose activity change, negative = inhibition, most hits filed as inhibitors | 1.3% of 340,000 active; also: % is scaled to controls: 0 for no effect and ±100 for the full control effect
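Pol beta (10 nM) was preincubated with compound for 15 min at room temperature. The reaction was then started with 50 nM substrate and read immediately and after a further 10 min at room temperature.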
Pol iota inh: DNA polymerase iota (human) inhibition | Q9UNA4 | Pol iota fluorescent replication assay, 10 min | Potency, µM (highest dose often 115 µM), inactives show at the top dose activity, negative = inhibition, most hits filed as inhibitors | 1% of 390,000 active
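Pol iota at 10 nM preincubated 15 min with compounds at room temperature; reaction started with fluorescent substrate, 50 nM final. Fluorescence read kinetically at 0 and 10 min; buffer-only wells as negative control.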
Pol eta inh: blocks human DNA polymerase eta activity; recombinant Pol eta, fluorescent DNA replication assay; Potency, µM (highest dose often 114 µM), for inactives: top-dose activity change, negative = inhibition, actives largely listed as inhibitors; 1.2% of 390,000 active; Q9Y253; also: % is scaled to controls: 0 for no effect and ±100 for the full control effect
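Pol eta at 10 nM preincubated with compounds 15 min at room temperature; reaction started with fluorescent substrate (50 nM final) and read kinetically at 0 and 10 min.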
TbPGK inh: TbPGK inhibition, hit validation | Potency, µM (top dose mostly 57.5 µM), for the others: at the highest dose activity change, negative = inhibition, hits mostly inhibitors | TbPGK coupled GAPDH assay, Kinase-Glo luminescence | 79% of 500 active | shares compounds with POLK inh; also: % is scaled to controls: 0 for no effect and ±100 for the full control effect; nearly all actives have a fitted effect of over 65% in size
Pol iota confirm: Inhibitors of human DNA polymerase iota, confirmation. shares compounds with POLK inh. Pol iota primer extension, TAMRA/BHQ fluorescence. Potency, µM, most hits filed as inhibitors. 77% of 1,500 active
* hit, by the source's call; ? = inconclusive; . = no result shown; [ ] = dose if it differs, or a comment. Calls follow the shape of the dose curve; as a rule, active = well fitted curve in the direction sought with a large enough effect; inconclusive = small, poorly fitted or top-dose-only effect, or another doubt; inactive = no such curve, though single readings can be large; an effect the other way counts as inactive or inconclusive. Potency is read from the fitted curve at half-maximal effect.

SMILES | L3MBTL1 block | WRN helicase inh | POLK inh | POLB inh | Pol iota inh | Pol eta inh | TbPGK inh | Pol iota confirm
Cn1c(=O)c2c(ncn2CCCC(=N)N2CCOCC2)n(C)c1=O | 8% | 1% | -13% | 24% | 185% | -18% | . | .
COc1ccc(/C(N)=N/OC(=O)CSc2ccc(C)cc2)cc1OC | . | -10% | -4% | 0% | 14% | -10% | . | .
Cc1cccc(N(CC(=O)N2CCCCCC2)S(C)(=O)=O)c1C | 2% | -2% | -13% | 40% | 24% | -3% | . | .
O=C(Nc1ccc2c(c1)OCCO2)c1coc2ccccc2c1=O | 10% | -16% | -4% | 41% | 6% | ? | 4.1µM* | .
O=C(O)c1cc(N2C(=O)C=CC2=O)cc(N2C(=O)C=CC2=O)c1 | . | 8.9µM* | 2.2µM* | . | 1.1µM* | 2.2µM* | ? | .
CCOc1ccc(NC(=O)Cn2cc(C(=O)c3ccc(CC)cc3)c(=O)c3cc(C)ccc32)cc1 | . | . | -9% | ? | 16% | 50µM* | . | ?
COc1cccc2c1NC(C(=O)O)C1CC=CC21 (stereo not given) | 1.3µM* | 13µM* | 7.9µM* | 1.8µM* | 1µM* | 2.5µM* | 8.2µM* | .
CCN(CC)S(=O)(=O)c1ccc(NC(=O)COc2nc3ccccc3nc2N2CCOCC2)cc1 | -1% | 2% | -14% | 1% | -7% | -11% | . | .
Cc1ccc2nc(-c3ccc4c(c3)OCCO4)cn2c1 | -12% | -1% | -1% | -11% | 29% | -17% | . | .
Cc1ccc(CNc2ccc(N3CCOCC3)cc2)s1 | . | 3% | -1% | 15% | ? | 5% | . | .
COCCn1c(SCC(=O)NCc2ccccc2)nnc1-c1ccco1 | 6% | -4% | 4% | 1% | 6% | -9% | . | .
O=C(O)CSCC(=O)Nc1ccc(-c2nc3ccccc3s2)cc1 | -5% | -12%[11.6 µM] | -12% | ? | -1% | 45µM* | ? | .
c1cc2c(cc1C1=NNC(=NC3CC3)SC1)OCCO2 | -16% | 0% | -20% | -10% | ? | 0% | 9.2µM* | .
COc1ccc(/C=C/c2nc3ccccc3n2C)cc1 | . | -3% | -14% | 0% | 139% | -1% | 4.1µM* | .
CCOc1ccc(/C=N/NC(=O)c2cc3c(OC)cccc3[nH]2)cc1 | . | -9%[11.6 µM] | -37% | 50µM* | 25µM* | ? | . | ?
Oc1c(Br)cc(Br)cc1/C=N/Nc1ccc(Cl)nn1 | . | 18%[57.1 µM] | -8% | -1% | -19% | -14% | . | .
COc1ccc(C2=NOC(C(=O)Nc3cc(Br)ccc3O)C2)cc1OC (stereo not given) | -7% | -2% | -8% | -10% | -15%[58.9 µM] | 2% | . | .
COC1=C/C(=C/c2c(N)n3nc(CC(=O)N4CCCC4)sc3nc2=O)C=CC1=O | . | -4% | ? | -1% | ? | -4% | . | .
COc1ccc2oc(C(=O)NC3CCCCC3)c(C)c2c1 | . | 8% | 11% | -23% | -2% | -11% | . | .
O=C(O)c1ccc(-n2cccc2/C=C2\SC(=O)N(Cc3ccc(Cl)c(Cl)c3)C2=O)cc1 | . | . | . | . | . | . | . | 67*
O=C(O)Cc1cccc(=O)c(O)c1C(=O)O | . | ? | ? | . | 22µM* | 4µM* | 5.2µM* | .
Cc1cc(C)c2c(N)c3cccc(C)c3nc2n1 | -5% | 0% | ? | 13µM* | ? | -19% | . | 34*
COc1ccc(/C=C(\C#N)c2nc(-c3ccc(Cl)c(Cl)c3)cs2)cc1OC | . | . | -7% | 14% | -15% | 1% | . | .
Cc1ccc(C(=O)O/N=C(\N)c2nonc2N)cc1 | ? | 4% | -1% | 1% | 142% | -20% | 23µM* | .
Cc1ccc(-c2nc3ccccc3o2)cc1NC(=S)NC(=O)/C=C/c1ccco1 | 1% | ? | -18% | 40µM* | ? | 22µM* | . | ?
SMILES | L3MBTL1 block | WRN helicase inh | POLK inh | POLB inh | Pol iota inh | Pol eta inh | TbPGK inh | Pol iota confirm
Cc1cccc(/C(N)=N/OC(=O)c2ccc3c(c2)OCO3)c1 | 17% | 0% | -13% | -2% | -15% | -10% | 10µM* | .
COc1ccc(-c2cc3nc(C)n(N)c(=O)c3s2)cc1 | . | -5% | -12% | -9% | 10% | -6% | 4.1µM* | .
COc1ccc(Br)cc1CNC(=O)CN1C(=O)c2cccnc2Oc2ccc(C)cc21 | . | . | -16% | 33% | ? | ? | . | ?
COc1ccc(-c2ccc(C#N)c(SCC(=O)Nc3sc4c(c3C#N)CCC4)n2)cc1 | -10% | -11% | -5% | -28% | 1% | 12% | . | .
COc1ccc(N(C(=O)c2snc(C(N)=O)c2N)C(C(=O)NC2CCCC2)c2cccs2)cc1OC (stereo not given) | . | -15%[11.6 µM] | -18% | ? | 8.9µM* | ? | . | ?
O=C(COC(=O)c1ccccc1NCCO)NNC(=O)c1cccs1 | 14% | -8% | -6% | . | 20% | -9% | . | .
COCCNC(=O)CN(C(=O)CCC(=O)Nc1ccccn1)c1ccc(OC)cc1 | 23% | 7% | 9% | -28% | -26% | -8% | . | .
Cn1cccc1-c1cc(C(=O)N/N=C/c2ccc(Cl)cc2)[nH]n1 | . | -11% | ? | ? | 10% | 2% | . | .
CC(=O)Nc1ccc(C(=O)CSc2nnc3ccc4ccccc4n23)cc1 | . | . | 4% | -18% | 11% | -14% | . | .
COc1cc([N+](=O)[O-])ccc1NC(=O)COC(=O)c1ccc(NC(N)=O)cc1 | . | -16%[11.6 µM] | -8% | ? | -18% | ? | . | 42*
O=C(c1ccc2c3n(nc2c1)-c1ccccc1CO3)N1CCCCC1 | . | 7% | 6% | 5% | 36% | -7% | 9.2µM* | .
Cc1ccc(/C=C/C(=O)Nc2ccc(S(N)(=O)=O)cc2)o1 | 1% | -3% | -28% | 3% | ? | -20% | . | .
Cc1ccc2nc3sc(C(=O)Nc4ccc(F)cc4)cc3cc2c1 | -2% | . | -2%[60.1 µM] | 2.5µM* | ? | -11% | . | 75*
CC(=O)c1nnn(-c2nc(N)nc(N(c3ccccc3)c3ccccc3)n2)c1C | 2% | 6% | -5% | -2% | 6% | -20% | . | .
CCC1CCc2sc(C(=O)OCC(=O)N(CCOC)c3c(N)n(Cc4ccccc4)c(=O)[nH]c3=O)cc2C1 (stereo not given) | -11% | 6% | -8% | . | 15% | -19% | . | .
